{"source": "ChEMBL document CHEMBL3988442", "about": "“University of Dundee, Small-Polar-MMV Screening Library” (2021)", "note": "Among all 53,000 compounds or so, about 900 (1.7%) showed an effect of 50% or more. The full list was thinned out, with strong results kept by preference.", "data": [{"system": "Mycobacterium tuberculosis", "assay": "Cornell - Phenotypic assay to identify agents that inhibit growth of Mycobacterium tuberculosis", "assay_type": "functional", "set-up": "scale not given: direction of the effect not stated beside the values", "details": "10 mM as filed; unlikely as a test dose", "units": {"Percent Effect": "%"}, "values": [{"compound": "CCn1ccc(-c2cc(C(=O)O)n3ncc(Br)c3n2)n1", "Percent Effect": 19.03}, {"compound": "Cc1cccc(OC2CCN(c3ccc(C#N)cn3)CC2)n1", "Percent Effect": 4.434}, {"compound": "Cc1noc(NC(=O)c2ccc(Br)s2)n1", "Percent Effect": 105.7}, {"compound": "COCC(=O)N1CCN(C)CC(Cc2cc(N(C)C)ncn2)C1", "note": "(stereo not given)", "Percent Effect": 14.46}, {"compound": "Cn1cccc1C(=O)N1CC2(CCN(C(=O)c3cccnc3)C2)C1.O=C(O)C(F)(F)F", "Percent Effect": -3.792}, {"compound": "CC(c1nnc(-c2ccccc2)o1)N1CCc2cncnc2C1", "note": "(stereo not given)", "Percent Effect": -7.255}, {"compound": "CCCn1ncc(-c2ccnc(N[C@@H]3C[C@@H]4CC[C@H]3C4)n2)c1C", "Percent Effect": 88.15}, {"compound": "COCC(=O)NCc1cc(=O)n2c(n1)CN(Cc1ccccc1)CCC2.O=C(O)C(F)(F)F", "Percent Effect": 6.068}, {"compound": "O=C(O)C(F)(F)F.O=C(O)C(F)(F)F.OCCN1CC2(CCN(CC3CC3)CC2)c2ccccc21", "Percent Effect": 53.69}, {"compound": "CN(C)CCNc1cc(-c2ccccc2C(N)=O)c2cc[nH]c2n1", "Percent Effect": -19.65}, {"compound": "CC(=O)Nc1nc(CN2CCn3c(C)nnc3C2)cs1", "Percent Effect": -12.41}, {"compound": "CCSCC(C)NCc1nc(-c2cccnc2)no1", "note": "(stereo not given)", "Percent Effect": -14.24}, {"compound": "CCS(=O)(=O)N1CCc2ccc(NC(=O)Nc3ccccc3)cc21", "Percent Effect": 24.03}, {"compound": "N#Cc1cn[nH]c1NCc1cc(Cl)cc(Cl)c1O", "Percent Effect": 4.06}, {"compound": "CNC(=O)CS(=O)(=O)NC1CCC(C)CC1", "note": "(stereo not given)", "Percent Effect": -17.27}, {"compound": "COC(=O)Cn1c(C)cc(=O)n2nc(-c3cccs3)nc12", "Percent Effect": -3.318}, {"compound": "O=C(CN(CC(O)c1ccc(F)cc1)C1CC1)NC1CCOCC1", "note": "(stereo not given)", "Percent Effect": 2.353}, {"compound": "CNc1ccc(C2CN(c3cc(C)ncn3)CCO2)nc1", "note": "(stereo not given)", "Percent Effect": 34.11}, {"compound": "Cc1cc(-c2cnc(N3CCCC3)nc2C(C)C)on1", "Percent Effect": -0.9341}, {"compound": "Cc1cc(NCCNS(=O)(=O)c2cn(C)nc2C)c2ccccc2n1", "Percent Effect": 11.79}, {"compound": "CC(=O)N1CCC(c2nccnc2-c2ccc(C(=O)O)cc2)CC1", "Percent Effect": -19.35}, {"compound": "CC1N(c2cnn(C)c2)C(=O)COC12CCN(Cc1ccco1)CC2.O=C(O)C(F)(F)F", "note": "(stereo not given)", "Percent Effect": 2.626}, {"compound": "CCS(=O)(=O)CCN1CCC(N(C)Cc2noc(C(C)C)n2)C1", "note": "(stereo not given)", "Percent Effect": 13.23}, {"compound": "O=C(CC1CCCC1)NCCS(=O)(=O)N1CCN(c2ccccn2)CC1", "Percent Effect": -6.415}, {"compound": "COc1cccc2c3c(c(=O)[nH]c12)CCC(C)(C)O3", "Percent Effect": 14.12}, {"compound": "Cc1ccc(OCC(=O)Nc2cc(C(=O)O)cc(S(C)(=O)=O)c2)cc1C", "Percent Effect": 18.88}, {"compound": "COc1cccc(CCC2CCCN(C(=O)c3ccccn3)C2)c1", "note": "(stereo not given)", "Percent Effect": 5.867}, {"compound": "CCn1nc(C)c(CNC(=O)c2nnc3ccc(OC)cc3n2)c1C", "Percent Effect": -22.43}, {"compound": "N#Cc1ccc(S(=O)(=O)N2CC(CC(=O)O)c3ccccc32)cc1", "note": "(stereo not given)", "Percent Effect": 19.47}, {"compound": "Cc1cnn(CC2CCCN2Cc2coc(-c3cccc(F)c3)n2)c1", "note": "(stereo not given)", "Percent Effect": 42.46}, {"compound": "CC(C)C[C@H](N)COc1cccc(F)c1Oc1cccc(Cl)c1", "Percent Effect": 106.7}, {"compound": "CNCCCNc1nc(C2CCCC2)nc2c1cnn2C", "Percent Effect": 15.27}, {"compound": "Cc1cc(C)n(C2CCCN(C(=O)c3ccc(N(C)C)nc3)C2)n1", "note": "(stereo not given)", "Percent Effect": -19.67}, {"compound": "CC[C@H](Nc1nc(C(C)C)nc2c1cnn2C)c1ccccc1", "Percent Effect": 70.75}, {"compound": "CN(C)S(=O)(=O)N1CCN(c2ccnc(N3CCCC3)n2)CC1", "Percent Effect": 12.56}, {"compound": "CCOc1ccnc(N2CCN(C(=O)c3cccnc3)CC2)n1", "Percent Effect": -18.66}, {"compound": "O=C(O)C(F)(F)F.O=C1[C@H]2CN(CC3CC3)C[C@H]2CN1Cc1cccc(F)c1", "Percent Effect": 9.244}, {"compound": "Cc1nc(N2CCOCC2)nc(C)c1NC(=O)Cc1ccc(Cl)cc1", "Percent Effect": -26.81}, {"compound": "CCc1c(C)nc(-n2nc(-c3cccs3)cc2N)[nH]c1=O", "Percent Effect": 106.9}, {"compound": "CC(C)c1noc(C2CCN(C(=O)C3CCCO3)CC2)n1", "note": "(stereo not given)", "Percent Effect": 4.846}, {"compound": "O=C(O)c1ccccc1-c1cnc(CNC(=O)C2CCOCC2)nc1", "Percent Effect": -26.12}, {"compound": "Cc1csc(C(Cc2ccsc2)NC(=O)c2cc(=O)n(C)c(=O)n2C)n1", "note": "(stereo not given)", "Percent Effect": -13.69}, {"compound": "Cc1ccc(C2CN(Cc3cccc4[nH]ccc34)CCO2)nc1", "note": "(stereo not given)", "Percent Effect": -22.89}, {"compound": "Cc1cccc(CN2C[C@@H]3OCCN(c4ccnc(N(C)C)n4)[C@@H]3C2)c1.O=C(O)C(F)(F)F", "Percent Effect": 24.83}, {"compound": "Cc1cnc(-c2nc(NC3CC3)ncc2-c2cc(C)no2)cn1", "Percent Effect": -18.55}, {"compound": "Cc1cc(CN2CCN(CC3CC3)[C@@H]3CS(=O)(=O)C[C@@H]32)ccc1F", "Percent Effect": -1.418}, {"compound": "CN1CCCC(c2cccc(CCC(N)=O)n2)C1", "note": "(stereo not given)", "Percent Effect": -6.826}, {"compound": "OCCNc1nc(NCCc2ccccc2)nc2nccnc12", "Percent Effect": 11.82}, {"compound": "COCC(=O)N1CCOC(c2cccc(-c3cncnc3)n2)C1", "note": "(stereo not given)", "Percent Effect": -11.99}, {"compound": "O=C(c1cc(-c2ccco2)cs1)N1CCOCC1", "Percent Effect": 26.26}, {"compound": "COc1ccc(NC(=O)C2CC(=O)n3cnnc3S2)cc1", "note": "(stereo not given)", "Percent Effect": 106.3}, {"compound": "Cc1nc2c(c(NCc3cnc4c(c3)CCC4)n1)CNC2", "Percent Effect": 4.431}, {"compound": "NS(=O)(=O)NCc1cc(-c2ccco2)n(CC(F)(F)F)n1", "Percent Effect": 5.494}, {"compound": "Cc1ccc(-n2cnnn2)cc1NCC(=O)Nc1ccccc1Cl", "Percent Effect": 6.921}, {"compound": "Cc1cc(C)nc(N2CCC(Cn3cc(C(N)=O)cn3)CC2)n1", "Percent Effect": -23.62}, {"compound": "COCC(=O)NCc1ccc(-c2ncncc2C(=O)N(C)C)cc1", "Percent Effect": 50.66}, {"compound": "CC(=O)N1CCCC(c2nccnc2Nc2nc(C)cc(C)n2)C1", "note": "(stereo not given)", "Percent Effect": -9.848}, {"compound": "COc1ccc(NC(=O)CCc2c(C)nc3cc(O)nn3c2C)cn1", "Percent Effect": 65.23}, {"compound": "CN(C)c1ccc(C2CCN(c3cnccn3)CC2)nc1", "Percent Effect": 63.52}, {"compound": "CCCSc1ncccc1C(=O)NCc1ccc(N(C)C)cc1", "Percent Effect": -11.44}, {"compound": "O=S1(=O)CCC(S(=O)(=O)c2cccc(S(=O)(=O)N3CCCC3)c2)C1", "note": "(stereo not given)", "Percent Effect": 4.254}, {"compound": "COc1cccc(CN2CCN(c3cccc(C(C)C)n3)CC2)c1F", "Percent Effect": 57.83}, {"compound": "Cc1ccc([C@]2(O)CC[C@H]3CN(Cc4cccc(Cl)c4Cl)C[C@H]32)nc1.O=C(O)CC(O)(CC(=O)O)C(=O)O", "Percent Effect": 69.29}, {"compound": "COc1ccc(NC(=O)c2nc(C)sc2C(C)C)cn1", "Percent Effect": 41.95}, {"compound": "Cc1cc(C(N)=O)ccc1NC(=O)N1CCN(c2cccs2)CC1", "Percent Effect": 67.2}, {"compound": "Cc1cc(C)cc(CN2CCN(C(=O)CCc3n[nH]c(C)n3)CC2=O)c1", "Percent Effect": -36}, {"compound": "CCC1(O)CCCN(c2nc(-c3ccccn3)nc3c2c(C)nn3C)C1", "note": "(stereo not given)", "Percent Effect": 23.24}, {"compound": "CCCS(=O)(=O)N1CCCC(c2nc(-c3ccccc3)c[nH]2)C1", "note": "(stereo not given)", "Percent Effect": 56.46}, {"compound": "COc1cc(CN2CC(=O)N(c3ccc(C)cc3)CC2C)cc(OC)c1", "note": "(stereo not given)", "Percent Effect": 47.02}, {"compound": "NC(=O)c1cnc(NC2CCN(c3ccccn3)CC2)c(Cl)c1", "Percent Effect": 18.4}, {"compound": "O=C(NCc1ccncc1)N1CC(Cc2ccccc2F)C1", "Percent Effect": 8.731}, {"compound": "CO[C@@H]1CCN(C(=O)Cc2cccc(F)c2)[C@H]1Cc1cccnc1.O=C(O)C(F)(F)F", "Percent Effect": -8.358}, {"compound": "Cc1c(CN2CCC(C(=O)O)(n3cccn3)CC2)oc2ccccc12", "Percent Effect": -1.551}, {"compound": "Cc1c[nH]c(C2COCCN2C(=O)c2ccc(=O)[nH]n2)n1", "note": "(stereo not given)", "Percent Effect": 0.9699}, {"compound": "COc1cccc(C(=O)NS(=O)(=O)c2cc(Cl)sc2Cl)c1OC(F)F", "Percent Effect": 16.97}, {"compound": "CN(CCCc1cnn(C)c1)Cc1cc2n(n1)CCCNC2", "Percent Effect": 18.02}, {"compound": "CC(C)c1cc(N2CCC(N)CC2)n2nccc2n1", "Percent Effect": 24.37}, {"compound": "Cc1ccc(F)cc1C(=O)N1CCOCC12CCCC2", "Percent Effect": 20.33}, {"compound": "CC(C)c1ccc(S(=O)(=O)N2CSCC2C(=O)NCC(F)(F)F)cc1", "note": "(stereo not given)", "Percent Effect": 11.48}, {"compound": "COC(=O)Cn1c(=O)nc2n1C(=O)N(c1ccc(F)cc1)C2", "Percent Effect": 8.177}, {"compound": "CC(=O)Nc1cc(-c2cccc(F)c2F)n[nH]1", "Percent Effect": 22.81}, {"compound": "CN1CCOC(CNC(=O)C2(c3cccc(C(F)(F)F)c3)CCCC2)C1", "note": "(stereo not given)", "Percent Effect": 17.35}, {"compound": "COCCCNC(=O)Nc1ncc(-c2cccc(OC)c2)n1CCOC", "Percent Effect": 20.98}, {"compound": "CCn1cc2c(n1)C(COC)CN(Cc1ccoc1)C2", "note": "(stereo not given)", "Percent Effect": -14.11}, {"compound": "COc1cccc(CNCc2ccc(F)c(Cl)c2)c1O", "Percent Effect": 2.035}, {"compound": "Clc1ccc(CNc2ccc(Cl)cn2)cc1", "Percent Effect": -25.47}, {"compound": "Cc1nn(C)c2nc(-c3ccccn3)nc(NCCC3CCCN3C)c12", "note": "(stereo not given)", "Percent Effect": -44.58}, {"compound": "Cc1nnc(CN(Cc2ccccc2Br)C2CC2)o1", "Percent Effect": 42.91}, {"compound": "COCCN1CCCC(c2nc(C)n3c(C)c(C)sc23)C1", "note": "(stereo not given)", "Percent Effect": 6.759}, {"compound": "Cc1nn(C)c2nc(N(Cc3cnn(C)c3)C3CCCCC3)sc12", "Percent Effect": 56.52}, {"compound": "Cc1cnn(C2CCCN(C(=O)c3ccnc(-n4cncn4)c3)C2)c1", "note": "(stereo not given)", "Percent Effect": -11.26}, {"compound": "CCCSc1nc(O)c(CC)c(=O)n1-c1ccccc1", "Percent Effect": 98.89}, {"compound": "O=C(NC1CC1)[C@H]1CN(Cc2ccccc2)C[C@@H]1C(=O)c1ccccc1", "Percent Effect": 30.86}, {"compound": "COC(=O)CCC(=O)N(Cc1ccc2cc[nH]c2c1)C1CC1", "Percent Effect": 90.28}, {"compound": "CCc1c(O)n(C(C)CC)c(SCC(=O)c2ccccc2)nc1=O", "note": "(stereo not given)", "Percent Effect": 28.35}, {"compound": "Cc1cnn(CC2CCCN2Cc2nc3ccccc3n2C)c1", "note": "(stereo not given)", "Percent Effect": 81.85}, {"compound": "Br.Cc1ccc(C(=O)CN(C2=NCCCCC2)c2ccccc2)cc1", "Percent Effect": 29.09}, {"compound": "CN(C)S(=O)(=O)c1ccc(-c2nc(C#N)c(NC(C)(C)C)o2)o1.Cl", "Percent Effect": 104.3}, {"compound": "Cc1ncc(C(=O)NCCNc2ncccn2)s1", "Percent Effect": -0.6021}, {"compound": "N#Cc1ncn(CCS(=O)(=O)c2ccc(Cl)cc2)n1", "Percent Effect": -29.79}]}]}
